NPC1 prom act = activates the NPC1 promoter; Huh7 NPC1 promoter luciferase reporter, 24 h; Potency, µM (top dose mostly 9.22 µM), for the others: at the highest dose activation, usual class: activators; 320,000 tested, 2.4% active; also: % of control where 0% means no effect; nearly all actives have a fitted effect of over 60% in size
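Stable NPC1-promoter luciferase Huh7 line; cpd (DMSO) 24 h, 37 °C, 5% CO2; Amplite luciferase reagent 10 min RT; luminescence readout. qHTS format.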
Rab9 promoter act = Rab9 promoter activation; Huh7 Rab9 promoter-luciferase reporter, luminescence, 24 h; Potency, µM (highest dose often 9.22 µM), inactives show top-dose activation, negative = inhibition, actives largely listed as activators; 320,000 tested, 2.8% active; AID 485297; also: % of control where 0% means no effect; nearly all actives have a fitted effect of over 60% in size
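Luminescence read-out: Huh7 cells stably expressing Rab9-luciferase, treated 24 h with compound at 37 °C, then lysed with luciferase reagent for 10 min at ambient before reading.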
FLuc counter = inhibits or activates purified firefly luciferase, miR-21 counter-screen | P08659 | purified FLuc, Km substrates, luminescence inhibition | Potency, µM (series often up to 57.5 µM), for inactives: at the top dose activity change, negative = inhibition, most hits filed as inhibitors | 360,000 tested, 6.9% active | AID 588342;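 also: plate controls were vehicle for no effect and reference inhibitor for full effect; nearly all actives have a fitted effect of over 55% in size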
Target sequence (P08659 whole entry, looked up): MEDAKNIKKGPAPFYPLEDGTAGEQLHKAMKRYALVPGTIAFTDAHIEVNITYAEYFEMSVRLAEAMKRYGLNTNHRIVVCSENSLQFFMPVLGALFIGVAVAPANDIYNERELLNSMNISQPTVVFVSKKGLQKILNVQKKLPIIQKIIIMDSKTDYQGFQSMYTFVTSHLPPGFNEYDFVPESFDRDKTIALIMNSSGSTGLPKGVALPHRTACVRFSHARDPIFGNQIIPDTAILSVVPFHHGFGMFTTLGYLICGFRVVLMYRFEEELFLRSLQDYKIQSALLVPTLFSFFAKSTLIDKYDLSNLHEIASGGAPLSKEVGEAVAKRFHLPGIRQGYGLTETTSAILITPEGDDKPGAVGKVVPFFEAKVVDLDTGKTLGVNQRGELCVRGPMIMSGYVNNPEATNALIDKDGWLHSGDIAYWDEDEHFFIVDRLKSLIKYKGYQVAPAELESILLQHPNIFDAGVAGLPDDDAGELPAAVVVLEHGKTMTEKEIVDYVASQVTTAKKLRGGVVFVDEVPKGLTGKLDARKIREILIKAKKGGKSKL
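Purified P. pyralis luciferase, 10 nM final, with Km-level 10 uM D-luciferin and 10 uM ATP in 50 mM Tris acetate pH 7.5, 10 mM Mg acetate, 0.01% Tween-20, 0.05% BSA; 6-point qHTS titration about 60 µM downward; luminescence read.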
ELG1 genotox = inducers of genotoxicity in HEK293T ELG1-luciferase cells | 330,000 tested, 1.3% active | Potency, µM (top dose mostly 46 µM), for inactives: top-dose activity change, positive = activation, usual class: activators | AID 504466 | HEK293T ELG1-luciferase reporter, luminescence, 16 h; also: % of control where 0% means no effect; nearly all actives have a fitted effect of over 60% in size
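After overnight (16 hr) compound treatment at 37 °C, ELG1-luciferase HEK293T cells were lysed with ONE-Glo; luminescence quantified 30 min later at room temperature.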
SMN2 splice up = enhancers of SMN2 splice variant expression; HEK293 SMN2-luciferase splicing reporter, luminescence, 30-36 h; Potency, µM (titrated, usually from 46.1 µM), for the others: at the highest dose activity change, positive = activation, hits mostly activators; 210,000 tested, 2.8% active; also: % of control where 0% means no effect; nearly all actives have a fitted effect of over 55% in size
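qHTS luciferase splicing reporter: luminescence rises when SMN2 exon 7 is included in transfected HEK293 cells. Compound exposure lasted 30-36 h at 37C, with 4.5 mM final sodium butyrate as control, followed by a ONE-Glo read.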
* hit, by the source's call; u = inconclusive; x = not tested or not shown; [ ] = dose if it differs, or a comment. Compounds with a hit are over-represented: about 7.4% of the library has one in this group of screens. Calls follow the shape of the dose curve; as a rule, active = well fitted curve in the direction sought with a large enough effect; inconclusive = small, poorly fitted or top-dose-only effect, or another doubt; inactive = no such curve, though single readings can be large; an effect the other way counts as inactive or inconclusive. Potency is read from the fitted curve at half-maximal effect.

SMILES	NPC1 prom act	Rab9 promoter act	FLuc counter	ELG1 genotox	SMN2 splice up
O=C(CSc1nc2ccccc2s1)Nc1ccc(N2CCOCC2)c(Cl)c1	0.1%	0.7%	u	6.9%	-7.1%
CCOc1ccc(CNC(=O)c2cnc(SC)nc2C)cc1	x	x	5.0%	x	x
COc1ccc(-c2cc(C(=O)Nc3ccc(S(=O)(=O)Nc4onc(C)c4C)cc3)c3ccccc3n2)cc1OC	8.2%	8.9%	13.5µM*	1.6%	x
Brc1ccc(-c2cn3cccnc3n2)cc1	u	2.24µM*	8.49µM*	2.91µM*	7.94µM*
COc1ccc(C/C(N)=N/OC(=O)c2cccs2)cc1	9.8%	1.2%	-12.7%	2.3%	x
Cc1ccc(-c2nnc(SCC(=O)NC3CCCC3)nc2-c2ccc(C)cc2)cc1	x	x	-9.3%	x	x
COc1cccc(/C=N/NC(=O)C(=O)N2CCCC2)c1O	7.1%	11.0%	15.1µM*	u	-47.9%
COC(=O)c1ccc(OC(=O)c2cccs2)cc1	-20.7%	3.1%	23.9µM*	3.1%	6.6%
C[n+]1cc[nH]c1SCC(=O)c1ccc(Cl)cc1	24.5%	u	x	u	u
NC(N)=NC(N)=Nc1c(F)c(F)c(F)c(F)c1F	x	x	x	x	-21.6%[9.22 µM]
Cc1ccc(/C=C2\C(=O)ON=C2c2ccccc2)o1	1.1%	-11.6%	1.07µM*	0.7%	x
O=C(COC(=O)c1cccnc1Cl)c1ccc(OC(F)F)cc1	-0.8%	8.0%	5.36µM*	0.3%	1.4%
O=C(CSc1nc2c(cnn2-c2ccc(F)cc2)c(=O)[nH]1)Nc1ccccc1C(F)(F)F	x	x	-17.4%	x	-0.8%
O=C(Nc1cccc([N+](=O)[O-])c1)Nc1cccs1	9.8%	9.3%	26.9µM*	-8.3%	-18.9%
Cc1cc(Br)ccc1NC(=O)CCS(=O)(=O)c1cccc2nsnc12	x	x	-9.6%	x	0.2%
CCc1ccc(NC(=O)C2CCCCC2C(=O)O)cc1 (stereo not given)	-1.8%	-0.7%	-5.1%	-0.8%	-1.5%
Cc1nnc(NC(=O)c2sc3ccccc3c2Cl)s1	1.26µM*	1µM*	0.379µM*	u	12.6µM*
CCOc1ncccc1C(=O)Nc1ccc(C(=O)Nc2ccc(OC)cc2)cc1	-5.4%	-4.2%	3.1%	3.2%	x
Clc1ccc(N=NN2CCOCC2)cc1	18.5%	20.6%	16.9µM*	u	x
Clc1cccc(Nc2nc(-c3cccnc3)cs2)c1	1.5%	20.8%	13.5µM*	u	5.0%
N/C(=N\OC(=O)c1cc([N+](=O)[O-])ccc1Cl)c1ccccn1	3.1%	-12.9%	23.9µM*	6.9%	x
COc1ccc(NC(=O)O/N=C/c2ccc(N(C)C)cc2)cc1	17.1%	19.3%	21.3µM*	6.6%	x
CCOc1ccc(/C=C/C(=O)NC2CCCCC2)cc1	18.7%	17.3%	u	6.7%	x
CSc1ncc(C(=O)Nc2cccc(C)c2C)c(-c2ccccc2)n1	x	x	-1.6%	x	x
CO[C@@H]1c2cc(F)ccc2/C(=C\CCOC(=O)C/C=C/c2ccccc2)[C@H]1C	x	x	x	x	3.3%
SMILES	NPC1 prom act	Rab9 promoter act	FLuc counter	ELG1 genotox	SMN2 splice up
COc1ccc(N/C=C/C(=O)c2ccccc2)cc1	0.316µM*	0.126µM*	0.12µM*	0.411µM*	x
Cn1c(CCN2CCN(c3ccccc3)CC2)nc2cc(NC(=O)c3ccco3)ccc21	4.5%	4.47µM*	-12.9%	-6.2%	-14.2%
CCCSc1nnc(-c2c[nH]c3ccccc23)n1C	21.5%	24.1%	15.1µM*	u	-20.5%
O=C(Cc1ccc(Br)cc1)OCC(=O)c1ccc2c(c1)OCCO2	-4.1%	-1.6%	16.9µM*	3.9%	15.7%
COc1ccc(N2C(=O)c3cc4ccccc4cc3C2=O)cc1	23.2%	1.4%	-0.2%	-1.0%	x
NC(=O)N/N=C/c1ccccc1OC(=O)c1cc2ccccc2oc1=O	12.7%	16.9%	u	u	x
COc1ccc(NC(=O)c2coc(=O)c3ccccc23)cc1OC	x	x	4.4%	x	u
COc1ccc(-c2nnc(SC(C)C(=O)O)o2)cc1 (stereo not given)	x	x	12µM*	x	-1.3%

Compound activity (PubChem BioAssay)
